Source: PubChem BioAssay (EPA / NIEHS)
Calls of active or inactive are those of the source. How the source made its calls: active means hit-call score of the fitted dose curve at least 0.9, where 1 is the maximum; inactive means score below 0.9.

Key:
[1] = ATG_CRE_CIS: Attagene CIS-FACTORIAL HepG2 Assay for human cAMP Responsive Element (CRE) binding protein 3 (AID 2282926); conditions: HepG2 CRE cis-reporter, Attagene multiplexed mRNA; actives raise or lower the signal
In short: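 HepG2 cells transiently transfected with a multiplexed reporter library (CRE-driven unit among them) were dosed for 24 h. Reporter mRNA was quantified by RT-PCR, fluorescent labelling, HpaI digestion and capillary electrophoresis, with bidirectional fitting against DMSO baseline.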

[2] = biological target: CCAAT/enhancer-binding protein beta (Homo sapiens) (UniProt P17676); experiment: ATG_C_EBP_CIS: Attagene CIS-FACTORIAL HepG2 Assay for human CCAAT/Enhancer Binding Protein (C/EBP) beta (AID 2282927); conditions: HepG2 Attagene cis-factorial transcription factor reporter; actives raise or lower the signal
In short: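 HepG2, transient MRTU transfection, 24 h treatment. RT-PCR plus CE fluorescence; DMSO negative control, bidirectional fit.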

[3] = ATG_CMV_CIS: Attagene CIS-FACTORIAL HepG2 Assay for human CMV (Internal Marker) (AID 2282928); conditions: HepG2 CMV promoter reporter, transcription factor profiling; actives raise or lower the signal;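 further: endpoint acts as a background internal control marker rather than a target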
In short: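 After transient transfection of HepG2 with reporter transcription units driven by cis-regulatory promoters, cells receive test chemical for 24 h. Labeled reporter amplicons, digested with HpaI, are sized and quantified by capillary electrophoresis against DMSO.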

[4] = ATG_DR4_LXR_CIS: Attagene CIS-FACTORIAL HepG2 Assay for human Liver X Receptor (LXR), DR4 submotif (AID 2282929); conditions: HepG2 Attagene DR4 cis-reporter, mRNA transcription; actives raise or lower the signal
In short: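 Fluorescence intensity of labelled reporter cDNA fragments, separated by capillary electrophoresis, gives the signal. HepG2 cells bearing cis-regulated reporter constructs were treated 24 h; activity fitted bidirectionally relative to DMSO negative control.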

[5] = ATG_AP_2_CIS: Attagene CIS-FACTORIAL HepG2 Assay for human Activator Protein 2 (AP-2) (AID 2282932); conditions: HepG2 AP-2 cis-reporter, Attagene transcription factor profiling; actives raise or lower the signal
In short: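 Multiplexed mRNA reporter assay in HepG2: cis-regulated units report endogenous factor activity after 24 h treatment. Fluorescence from capillary electrophoresis of RT-PCR products gives the signal, with DMSO as baseline.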

[6] = ATG_E_Box_CIS: Attagene CIS-FACTORIAL HepG2 Assay for human Enhancer Box (E-box) (AID 2282936); conditions: HepG2 E-box cis-reporter transcription, actives raise or lower the signal
In short: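 First, HepG2 cells receive multiple cis-regulated reporter constructs by transient transfection. Next, chemicals are applied for 24 h. Finally, reporter mRNA is quantified via RT-PCR and capillary electrophoresis, with DMSO as baseline.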

[7] = ATG_EGR_CIS: Attagene CIS-FACTORIAL HepG2 Assay for human Early Growth Response 1 (EGR1) (AID 2282938); conditions: HepG2 Attagene CIS-FACTORIAL EGR reporter mRNA; actives raise or lower the signal
In short: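 Activity is taken as induction or loss of reporter mRNA versus DMSO, fitted bidirectionally. Transcripts from cis-regulated reporter units in transiently transfected HepG2 were measured after 24 h by RT-PCR with capillary electrophoresis.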

[8] = ATG_M_19_CIS: Attagene CIS-FACTORIAL HepG2 Assay for M19 Transcription Factor (Internal Marker) (AID 2282939); conditions: HepG2 Attagene CIS-FACTORIAL M19 internal marker reporter; actives raise or lower the signal
In short: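 Following a 24 h exposure, RNA from transfected HepG2 cells was reverse-transcribed, PCR-amplified with reporter-specific primers, end-labelled with 6-FAM and HpaI-digested before capillary separation. Values represent gain or loss versus DMSO.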

[9] = ATG_Ets_CIS: Attagene CIS-FACTORIAL HepG2 Assay for human Erythroblast Transformation Specific (ETS) (AID 2282941); conditions: HepG2 ETS cis-reporter transcription, actives raise or lower the signal
In short: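 Human HepG2 hepatoma cells were transiently transfected with promoter-driven reporter constructs and treated for 24 hours. Reporter transcripts were quantified by RT-PCR with fluorescent primer extension; bidirectional curve fitting used DMSO as reference.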

[10] = biological target: Hepatocyte nuclear factor 3-beta (Homo sapiens) (UniProt Q9Y261); experiment: ATG_FoxA2_CIS: Attagene CIS-FACTORIAL HepG2 Assay for human Forkhead box A2 (FOXA2) (AID 2282942); conditions: HepG2 cis-reporter transcription factor activity, 24 h; actives raise or lower the signal
In short: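 Reporter transcript induction is measured by fluorescence after capillary electrophoresis of RT-PCR products from HepG2 cells exposed 24 h. Cis-regulated reporter units report endogenous factor activity; curves fitted both directions against DMSO.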

[11] = ATG_FoxO_CIS: Attagene CIS-FACTORIAL HepG2 Assay for human Forkhead box O (FoxO) (AID 2282943); conditions: HepG2 Attagene cis-reporter, FoxO element, mRNA; actives raise or lower the signal
In short: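 Transfected HepG2 reporter cells exposed to test chemical for 24 h; reporter RNA measured by reverse transcription, PCR and fluorescent capillary electrophoresis; curves fitted for increases and decreases against DMSO.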

[12] = ATG_GATA_CIS: Attagene CIS-FACTORIAL HepG2 Assay for human GATA Binding Protein (AID 2282944); conditions: HepG2 GATA cis-element reporter, Attagene multiplex mRNA; actives raise or lower the signal
In short: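 DMSO serves as negative control and baseline for bidirectional fitting of reporter mRNA changes. HepG2 cells bearing transiently transfected cis-promoter reporters were exposed 24 h; transcripts detected via RT-PCR and capillary electrophoresis.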

[13] = ATG_M_32_CIS: Attagene CIS-FACTORIAL HepG2 Assay for M32 Transcription Factor (Internal Marker) (AID 2282949); conditions: HepG2 Attagene cis-factorial M32 reporter, mRNA; actives raise or lower the signal;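 further: background control marker of the multiplexed CIS panel rather than a real target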
In short: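 Internal background marker read-out: RT-PCR/capillary electrophoresis fluorescence of reporter transcripts from transiently transfected HepG2 cells after 24 h chemical exposure. Activity fitted bidirectionally relative to DMSO negative control.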

[14] = ATG_M_06_CIS: Attagene CIS-FACTORIAL HepG2 Assay for M06 Transcription Factor (Internal Marker) (AID 2282950); conditions: HepG2 Attagene CIS-FACTORIAL M06 internal marker reporter; actives raise or lower the signal
In short: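 Fluorescence-labelled RT-PCR products from cis-promoter reporter units, cut with HpaI and resolved by capillary electrophoresis, give the signal. Cells are human HepG2, dosed for 24 h. Serves as background control, fitted relative to DMSO.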

[15] = ATG_PXRE_CIS: Attagene CIS-FACTORIAL HepG2 Assay for human Pregnane X Receptor Element (PXRE) (AID 2282957); conditions: HepG2 Attagene CIS-FACTORIAL PXRE reporter, mRNA; actives raise or lower the signal
In short: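 HepG2 cells transiently transfected with cis-regulated multiple reporter transcription units; endogenous factor activity measured as reporter mRNA 24 h after dosing. RT-PCR, fluorescent primer extension, HpaI digestion, capillary electrophoresis; bidirectional fit versus DMSO baseline.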

[16] = ATG_Sox_CIS: Attagene CIS-FACTORIAL HepG2 Assay for human SRY-box transcription factor (SOX) (AID 2282960); conditions: HepG2 Attagene cis-factorial SOX reporter, mRNA; actives raise or lower the signal
In short: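 Measures mRNA induction of a SOX1-associated reporter in HepG2 after 24 h dosing. Fluorescently labelled RT-PCR fragments are separated by capillary electrophoresis, and gain or loss relative to DMSO control is fitted.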

[17] = biological target: Transcription factor Sp1 (Homo sapiens) (UniProt P08047); experiment: ATG_Sp1_CIS: Attagene CIS-FACTORIAL HepG2 Assay for human Specificity Protein 1 (Sp1) (AID 2282961); conditions: HepG2 Sp1 cis-reporter transcription, actives raise or lower the signal
In short: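 Cells: HepG2, transiently transfected with cis-regulated multiplexed reporters. Exposure: 24 h. Detection: reporter transcripts amplified, fluorescently labeled, restriction-digested and sized by capillary electrophoresis. Analysis: bidirectional fit relative to DMSO.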

[18] = ATG_SREBP_CIS: Attagene CIS-FACTORIAL HepG2 Assay for human Sterol Regulatory Element Binding (SREBP) (AID 2282962); conditions: HepG2 Attagene cis-factorial SREBP reporter, mRNA; actives raise or lower the signal
In short: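 mRNA induction of transfected cis-promoter reporters in HepG2 cells, 24 h post-dose. Detection: RT-PCR with 6-FAM-labelled products, HpaI digest, capillary electrophoresis. DMSO served as negative control and baseline.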

[19] = biological target: Signal transducer and activator of transcription 3 (Homo sapiens) (UniProt P40763); experiment: ATG_STAT3_CIS: Attagene CIS-FACTORIAL HepG2 Assay for human Signal Transducer and Activator of Transcription 3 (STAT3) (AID 2282963); conditions: HepG2, Attagene cis-factorial STAT3 reporter transcription; actives raise or lower the signal
In short: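 Values derive from bidirectional fits relative to DMSO of reporter mRNA levels, measured by RT-PCR with capillary electrophoresis, in HepG2 cells carrying transiently transfected cis-regulated reporter units and exposed 24 h.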

Measured: AC50

Chain of CCAAT/enhancer-binding protein beta (Homo sapiens) (P17676 whole entry, looked up): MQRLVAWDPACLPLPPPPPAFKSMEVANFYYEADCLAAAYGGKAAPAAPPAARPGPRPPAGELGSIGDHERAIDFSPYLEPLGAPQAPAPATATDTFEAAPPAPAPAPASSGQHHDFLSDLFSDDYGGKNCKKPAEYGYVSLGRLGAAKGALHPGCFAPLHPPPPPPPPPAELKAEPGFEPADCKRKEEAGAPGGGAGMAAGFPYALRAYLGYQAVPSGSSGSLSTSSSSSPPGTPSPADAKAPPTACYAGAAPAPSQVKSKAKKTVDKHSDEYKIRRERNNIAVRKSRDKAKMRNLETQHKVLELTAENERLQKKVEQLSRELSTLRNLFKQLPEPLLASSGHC
Chain of Hepatocyte nuclear factor 3-beta (Homo sapiens) (Q9Y261 whole entry, looked up): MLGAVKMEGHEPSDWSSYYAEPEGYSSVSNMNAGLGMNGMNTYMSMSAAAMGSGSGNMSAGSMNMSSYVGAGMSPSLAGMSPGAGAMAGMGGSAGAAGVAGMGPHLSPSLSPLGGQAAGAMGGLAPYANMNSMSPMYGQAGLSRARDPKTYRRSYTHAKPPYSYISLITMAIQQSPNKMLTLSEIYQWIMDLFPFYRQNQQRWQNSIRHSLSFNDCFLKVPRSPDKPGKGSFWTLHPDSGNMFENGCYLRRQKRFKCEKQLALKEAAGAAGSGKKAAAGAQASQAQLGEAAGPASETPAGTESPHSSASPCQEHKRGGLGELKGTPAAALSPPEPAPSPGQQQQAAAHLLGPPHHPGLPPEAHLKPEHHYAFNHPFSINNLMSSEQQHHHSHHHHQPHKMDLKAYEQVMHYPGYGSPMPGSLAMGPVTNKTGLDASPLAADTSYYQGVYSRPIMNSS
Chain of Transcription factor Sp1 (Homo sapiens) (P08047 whole entry, looked up): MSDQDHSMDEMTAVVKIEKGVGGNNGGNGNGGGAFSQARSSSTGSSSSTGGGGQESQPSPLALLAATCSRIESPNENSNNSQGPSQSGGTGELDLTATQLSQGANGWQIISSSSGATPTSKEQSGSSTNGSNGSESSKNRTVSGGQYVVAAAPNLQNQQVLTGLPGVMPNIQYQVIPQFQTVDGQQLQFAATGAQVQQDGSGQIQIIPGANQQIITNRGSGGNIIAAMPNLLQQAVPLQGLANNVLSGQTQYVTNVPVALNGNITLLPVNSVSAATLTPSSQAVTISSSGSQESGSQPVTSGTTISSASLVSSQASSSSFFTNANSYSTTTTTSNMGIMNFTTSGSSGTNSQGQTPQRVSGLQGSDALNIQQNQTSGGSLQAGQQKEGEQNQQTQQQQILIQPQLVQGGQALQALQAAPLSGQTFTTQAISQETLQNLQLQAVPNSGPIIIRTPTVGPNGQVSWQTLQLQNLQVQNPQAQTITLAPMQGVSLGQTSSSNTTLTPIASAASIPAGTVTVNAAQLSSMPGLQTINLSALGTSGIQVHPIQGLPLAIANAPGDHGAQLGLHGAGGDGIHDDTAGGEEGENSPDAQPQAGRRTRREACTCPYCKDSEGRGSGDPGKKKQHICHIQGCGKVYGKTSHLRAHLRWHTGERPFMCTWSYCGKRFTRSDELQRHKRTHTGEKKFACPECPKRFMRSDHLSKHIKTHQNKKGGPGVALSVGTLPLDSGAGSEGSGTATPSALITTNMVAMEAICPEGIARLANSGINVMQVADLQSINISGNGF
Chain of Signal transducer and activator of transcription 3 (Homo sapiens) (P40763 whole entry, looked up): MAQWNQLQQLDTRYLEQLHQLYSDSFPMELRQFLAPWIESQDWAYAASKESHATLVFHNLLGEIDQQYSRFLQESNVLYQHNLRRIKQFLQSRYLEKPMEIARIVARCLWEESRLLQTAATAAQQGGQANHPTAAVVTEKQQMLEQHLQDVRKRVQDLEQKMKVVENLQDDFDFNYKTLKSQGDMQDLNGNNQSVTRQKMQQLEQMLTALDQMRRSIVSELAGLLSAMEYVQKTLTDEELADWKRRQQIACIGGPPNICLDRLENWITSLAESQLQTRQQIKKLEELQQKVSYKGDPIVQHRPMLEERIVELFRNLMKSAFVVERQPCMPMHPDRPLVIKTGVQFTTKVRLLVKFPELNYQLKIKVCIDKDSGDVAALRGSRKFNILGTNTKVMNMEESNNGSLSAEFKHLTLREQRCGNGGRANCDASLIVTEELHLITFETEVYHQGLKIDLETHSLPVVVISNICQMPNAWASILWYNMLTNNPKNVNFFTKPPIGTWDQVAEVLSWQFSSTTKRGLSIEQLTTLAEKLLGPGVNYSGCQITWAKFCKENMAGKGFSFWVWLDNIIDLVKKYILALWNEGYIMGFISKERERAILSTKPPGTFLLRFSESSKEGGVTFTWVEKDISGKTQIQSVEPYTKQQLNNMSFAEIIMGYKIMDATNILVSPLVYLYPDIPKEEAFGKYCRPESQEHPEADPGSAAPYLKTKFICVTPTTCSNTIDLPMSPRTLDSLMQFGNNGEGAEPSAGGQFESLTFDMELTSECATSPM

c1ccc(Nc2ccc3ccccc3c2)cc1
active: [4] 20.6 µM | [15] 10.3 µM
inactive: all other assays above

N#CCCCl
inactive: all assays above

O=[N+]([O-])C=Cc1ccccc1
active: [1] 20 µM | [4] 29.6 µM | [5] 21.4 µM | [6] 25.5 µM | [7] 14.4 µM | [10] 22.7 µM | [11] 33.4 µM | [12] 22.1 µM | [15] 56.8 µM | [16] 20.1 µM | [17] 21.2 µM | [19] 33.4 µM
inactive: [2] | [3] | [8] | [9] | [13] | [14] | [18]

O=C(O)c1cc[c]([Hg][Cl])cc1
active: [17] 11.1 µM
inactive: all other assays above

C[N+](C)(C)CC(=O)O
inactive: all assays above
